# “And” between values parts separate entries of the source, which are not always exact repeats. Equal entries are not always repeated.
# Target: Fibroblast growth factor 2 (Homo sapiens) (UniProt P09038)
# Assay: FGF2 binders on small-molecule microarrays, primary screen, biochemical, small-molecule microarray, 635/667 nm fluorescence (AID 1133)
# Conditions: small-molecule microarray binding, FGF2, fluorescence 635/667; higher = more signal
# Chain of Fibroblast growth factor 2 (Homo sapiens) (P09038 whole entry, looked up): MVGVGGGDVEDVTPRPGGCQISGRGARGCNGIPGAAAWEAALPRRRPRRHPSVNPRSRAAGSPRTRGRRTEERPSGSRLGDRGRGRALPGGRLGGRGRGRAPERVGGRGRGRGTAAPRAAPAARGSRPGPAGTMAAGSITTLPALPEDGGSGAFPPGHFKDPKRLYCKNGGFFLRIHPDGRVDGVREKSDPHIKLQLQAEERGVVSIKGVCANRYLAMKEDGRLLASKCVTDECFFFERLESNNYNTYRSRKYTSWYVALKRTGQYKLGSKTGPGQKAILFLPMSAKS
row,SMILES,composite z-score
1,C=CCN(CCCC)C(=O)C(c1cccs1)N(CCOCCO)C(=O)/C=C\C(=O)O (stereo not drawn),-1.01 and -0.379
2,CC(C)[Si]1(C(C)C)OCc2cc(CCCc3cc4c(c(CCc5ccccc5)n3)[Si](C(C)C)(C(C)C)OC4)nc(CCc3ccccc3)c21,-0.0119 and 0.483
3,O=C1[C@H]2[C@H]3[C@H](O)[C@H](O)CC(=NOCc4ccccc4)[C@H]3CC[C@H]2C(=O)N1Cc1ccccc1,0.327
4,C=CCN(C(=O)C1N(CCOCCO)C(=O)C2C(C(=O)O)C3C=CC21O3)c1ccc(OC)cc1 (stereo not drawn),-0.792 and -1.54
5,C=CCN(CCCCC)C(=O)C(c1cccs1)N(C(=O)/C=C\C(=O)O)c1c(Cl)cccc1CO (stereo not drawn),-2.06 and -2.71
6,C=C[C@@H](OC)[C@H](O)c1ccc(OCCO)cc1,-0.333 and -0.692
7,CC(=O)OC[C@H]1O[C@H](C#CC(C)(C)C)C=C[C@@H]1OC(C)=O,0.791
8,C[N+](C)(C)CCCCCCNC(=O)[C@H]1C[C@H]2C(=O)N[C@@H](CCCC[N+](C)(C)C)C(=O)N2[C@H]1c1ccc(O)cc1,1.52 and 0.18
9,COc1ccc(-c2ccc3c(n2)CCCN3CC(O)CN2CCCc3nc(-c4ccc(Br)cc4)ccc32)cc1 (stereo not drawn),0.6 and 0.609
10,CC(CO)N1C(=O)[C@@H]2C3C(=O)OCCC=C[C@H]3OC23C=CCN(Cn2nnc4ccccc42)C(=O)[C@@H]13 (stereo partly drawn),-1.31 and -0.224
11,C[C@@]1([C@@H](NC(=O)Cc2ccccc2)c2ccc(-c3ccccc3)cc2)C[C@H]1C1CCCCC1,-0.131 and -0.0451 and -0.355
12,C=CCN(CCCC)C(=O)C(c1cccs1)N(C(=O)/C=C\C(=O)O)c1c(Cl)cccc1CO (stereo not drawn),-2.72 and -1.18
13,C=C[C@@H](C)[C@@H](O)c1ccc(OCCO)cc1,-2.62 and -0.83

# Source: PubChem BioAssay
